What all share (assay): NCI-60 one-dose screen, 48 h (100 = growth as untreated, 0 = no growth, -100 = all killed)
Holding throughout (details): 10 µM unless noted

Assay [1] has as its system HCT-15 colon.
In assay [2] the test system is HT29 colon.
For assay [3], the system named is SNB-75 CNS.
The test system of assay [4] is SNB-19 CNS.
Assay [5] concerns U251 CNS.
Assay [6] concerns PC-3 prostate.
For assay [7], the system named is SK-MEL-5 melanoma.
Assay [8] deals with UACC-62 melanoma.
For assay [9], the system named is LOX IMVI melanoma.
Assay [10] has as its system SK-MEL-28 melanoma.
Assay [11] concerns SK-MEL-2 melanoma.
For assay [12], the system named is EKVX NSCLC.
Assay [13] relates to SN12C renal.
Assay [14] relates to UO-31 renal.
The subject of assay [15] is TK-10 renal.
Assay [16] concerns ACHN renal.
Assay [17] has as its system CAKI-1 renal.
Assay [18] relates to A498 renal.
The subject of assay [19] is CCRF-CEM leukemia.
For assay [20], the system named is MOLT-4 leukemia.

About 83,000 compounds went through this panel and 20% of them were active in at least one assay; those are over-represented in the sample as a whole.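 Each cell line was grown in a 96-well plate and treated with one concentration of compound for 48 hours. Values below 10 were considered active.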 Unmarked numbers belong to inactive results. The source made the active and inactive calls.

With `Cc1cc(C)c(-c2c(O)c(Br)c(-c3c(C)cc(C)c(Br)c3C)c(O)c2Br)c(C)c1Br`, the growth in assay [1] was 10.2%; in assay [2], 2.43% (active); in [3], 33.4%; in assay [4], 47.5%; in [5] it was 19.8%; in [6], 27.7%. Moreover, the growth is 1.69% (active) in assay [7]; 14.8% in assay [8]; -26% (active) in [9]; 49.1% in [10]; -22.3% (active) in assay [11]; 19.2% in [12]. The growth in [13] was 37.2%; in [14], -29.9% (active); in [15], 12%; in assay [16], 14.1%; in [17], 5.75% (active); in assay [18], 64.7%. Further, the growth in [19] is 35.6%; in assay [20], 28.9%.
On to `O=C(Nc1nc(C(=O)N2CCN(C(c3ccccc3)c3ccccc3)CC2)cs1)c1ccc(NC2CCCCC2)c([N+](=O)[O-])c1`, for which the growth is 96.9% in assay [1]; 86.1% in assay [2]; 86.1% in [3]; 85.9% in assay [4]; 83.5% in [5]; 76.1% in [6]. Besides, the growth was 60.6% in assay [7]; 67.1% in assay [8]; 91.5% in [9]; 100% in assay [10]; 104% in [11]; 77.9% in [12]. Further, the growth was 85.6% in [13]; 66.1% in [14]; 100% in [15]; 86.6% in assay [16]; 78.4% in [17]; 87.6% in assay [18]. For the same compound, the growth was 95% in assay [19] and 77.9% in assay [20].
`O=C(Cn1nnc([N+](=O)[O-])n1)c1ccccc1`: the growth was 80.5% in [1]; 66.4% in assay [2]; 67.9% in assay [3]; 116% in [4]; 106% in [5]; 79.8% in assay [6]. The growth in [7] is 84.1%; in assay [8], 68.8%; in assay [9], 59.6%; in assay [10] it was 110%; in assay [11], 73.3%; in assay [12], 100%. The growth was 102% in [13]; 85.1% in assay [14]; 92% in assay [15]; 107% in assay [16]; 77.7% in [17]; 48.6% in [18]. Besides, the results for the growth in assay [19] and in [20] were 58.6% and 95.3%, respectively.
As for `COc1ccc2cc(-c3cnc4nonc4n3)ccc2c1`, the growth was 22.7% in [1]; 13.4% in assay [2]; 15.8% in assay [3]; 37.7% in assay [4]; 16.9% in assay [5]; 25.5% in [6]. Further, the growth is 31.8% in [7]; 2.86% (active) in [8]; 25.5% in [9]; 86.3% in [10]; 52.7% in assay [11]; 16.1% in assay [12]. Moreover, the growth is 38.7% in assay [13]; 37.7% in assay [14]; 54.5% in assay [15]; 50.8% in assay [16]; 29.7% in [17]; 60.8% in assay [18]. For the same compound, the figures for the growth in assay [19] and in assay [20] were 8.1% (active) and 6.87% (active), respectively.
In the case of `O=C1/C(=C/c2ccc(Br)cc2)COc2ccc(O)c(O)c21`, the growth in assay [1] is 0.349% (active); in assay [2] it was 2.83% (active); in assay [3] it was 20.4%; in assay [4], 6.19% (active); in [5], -72.4% (active); in [6] it was -26.3% (active). Also, the growth in [7] is 29.8%; in [8], -14.2% (active); in assay [9], -91% (active); in assay [10] it was 22%; in assay [11], 47.2%; in assay [12], 23.2%. Also, the growth was -41.1% (active) in assay [13]; -99.2% (active) in [14]; 4.99% (active) in [15]; -84.2% (active) in assay [16]; -36% (active) in assay [17]; 98.9% in assay [18]. Also, the growth in [19] was -6.17% (active); in [20], -9.5% (active).
As to `Cc1cc2nc3c4ccccc4n(CCN(C)C)c3nc2cc1C`, the growth is -3.11% (active) in assay [1]; 8.23% (active) in assay [2]; 4.8% (active) in [3]; 26% in assay [4]; 15.7% in assay [5]; 12.9% in [6]. For the same compound, the growth is 6.22% (active) in [7]; 36.2% in assay [8]; -63.2% (active) in assay [9]; 20.1% in assay [10]; 11% in assay [11]; 18.1% in assay [12]. Besides, the growth in assay [13] is 16.9%; in assay [14], -12% (active); in assay [15] it was 26.7%; in assay [16], -26.5% (active); in assay [17], -3.55% (active); in [18], -15.2% (active). The growth in [19] was 10.3%; in assay [20] it was 4.73% (active).
As for `COc1cc(-c2nc3ccc(C)cc3[nH]2)ccc1OCC(=O)N=Nc1c(O)[nH]c2ccc(Cl)cc12`, the growth in [1] was 58.8%; in assay [2] it was -27.6% (active); in assay [3] it was -42.1% (active); in assay [4], 3.43% (active); in assay [5], -41.6% (active); in [6], 11.1%. The growth was 56% in [7]; 19.9% in assay [8]; -96.8% (active) in [9]; 3.39% (active) in [10]; 13% in assay [11]; 50.7% in assay [12]. Besides, the growth is -56.4% (active) in [13]; 86.3% in assay [14]; 23.4% in [15]; 31.4% in assay [16]; -61.8% (active) in assay [17]; 82.2% in [18]. For the same compound, the growth was -39.1% (active) in assay [19] and -17.9% (active) in [20].

The values are drawn from PubChem BioAssay (NCI).
